Measured values from PubChem BioAssay (Tox21).
“And” between values parts separate entries of the source, which are not always exact repeats. Equal values may be shown once. Records with an inconclusive call do not appear. Where a structure was tested more than once in an assay, its records may differ in their call. The source made the active and inactive calls. Unless noted, calls come from the whole dose curve; as a rule, active = well fitted curve in the direction sought with a large enough effect in the repeat runs; inconclusive = weak or mixed curves; inactive = no such curve, though single readings can be large; an effect the other way counts as inactive or inconclusive.

Legend:
[1] = A CellTox Green Cytotoxicity Assay to monitor cytotoxicity in HepG2 cells - 8 hour (AID 1224890); note: nearly all actives have a fitted effect of over 45% in size
How it was run: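 Real-time cytotoxicity: fluorescence of a cell-impermeant cyanine dye binding DNA of dead HepG2 cells, measured repeatedly (0–40 h) during compound exposure at 37 C. Cells seeded 600/well with reagent, dosed after 5 h.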

[2] = qHTS assay to identify small molecule antagonists of the estrogen receptor alpha (ER-alpha) signaling pathway using the BG1 cell line in the presence of 0.1 nM 17-beta-estradiol - cell viability counter screen (AID 1259241); note: nearly all actives have a fitted effect of over 40% in size
How it was run: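 Live-cell protease activity (CellTiter-Fluor fluorescence, 30 min) was read in the same wells after VM7Luc4E2 cells had been exposed to compounds with 0.1 nM 17beta-estradiol for 22 hr at 37C.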

[3] = qHTS assay to identify small molecule antagonists of the androgen receptor (AR) signaling pathway using the MDA cell line in the presence of 0.5 nM R1881 - cell viability counter screen (AID 1259242); note: nearly all actives have a fitted effect of over 45% in size
How it was run: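 Live-cell protease activity was measured by CellTiter-Fluor fluorescence after 30 min. Before that, MDA-kb2 MMTV-luciferase cells had 16 hr at 37C without CO2, exposed to test compounds and 0.5 nM R1881 final.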

[4] = biological target: Estrogen receptor (Homo sapiens) (UniProt P03372); assay: qHTS assay to identify small molecule antagonists of the estrogen receptor alpha (ER-alpha) signaling pathway using the BG1 cell line in the presence of 0.1 nM 17-beta-estradiol (AID 1259244); note: nearly all actives have a fitted effect of over 50% in size
How it was run: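 Luciferase luminescence (ONE-Glo, 30 min at room temperature) was read after 22 hr at 37C exposure to compounds plus 17beta-estradiol at 0.1 nM final. Cells were VM7Luc4E2 with endogenous ER-alpha and an ERE-driven luciferase, pre-cultured 5 days in hormone-depleted medium.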

[5] = qHTS assay to identify small molecule phospholipidosis (PLD) inducers (AID 1259344; active = well fitted curve in the direction sought with a large enough effect; an effect the other way counts as inactive or inconclusive)
How it was run: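 Accumulated phospholipid, stained red by LipidTOX during 24 h compound treatment of HepG2 cells at 37 C, is quantified from images as pit number and intensity, normalised per cell using Hoechst-stained nuclei.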

[6] = qHTS assay to identify small molecule HDAC inhibitors (AID 1259364); note: top concentration of the series differs between compounds; nearly all actives have a fitted effect of over 45% in size
How it was run: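 Luminescence read after 30 min room-temperature HDAC-Glo incubation measures cellular class I/II HDAC activity. Compounds were applied for 2 hr at 37 C to HCT-116 wild-type cells seeded the day before.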

[7] = qHTS assay to identify small molecule HDAC inhibitors - cell viability counter screen (AID 1259365); note: series mostly up to about 92 µM; nearly all actives have a fitted effect of over 50% in size
How it was run: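 HCT-116 (wild type), 1,500 cells/well, overnight 37C/5% CO2; compound in DMSO 2hr; CellTiter-Glo 30min RT; luminescence read.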

[8] = qHTS assay to identify small molecule agonists of the sonic hedgehog signaling (Shh) pathway - cell viability counter screen (AID 1259366); note: nearly all actives have a fitted effect of over 50% in size; note: potency is the fitted concentration of half-maximal effect
How it was run: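 CellTiter-Fluor fluorescence read-out, 1 hr at 37C, added after 23hr compound exposure. Cells: 3T3 Gli1-Luc, an NIH/3T3 clone with stably integrated Gli1-Luc reporter, plated 4hr before compound.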

[9] = qHTS assay to identify small molecule antagonists of the sonic hedgehog signaling (Shh) pathway - cell viability counter screen (AID 1259367); note: nearly all actives have a fitted effect of over 55% in size; note: potency is the fitted concentration of half-maximal effect
How it was run: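 CellTiter-Fluor signal in conditioned medium-stimulated 3T3 Gli1-Luc cells, 23 hr compound exposure, 37C.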

[10] = qHTS assay to identify small molecule agonists of the sonic hedgehog signaling (Shh) pathway (AID 1259368; calls by dose curve;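 note: NIH/3T3-derived 3T3Gli1-Luc cells carrying a stable Gli1-driven firefly luciferase reporter; series mostly up to about 92 µM; nearly all actives have a fitted effect of over 15% in size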)
How it was run: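 Luminescence was read after 30 min at room temperature with luciferase reagent. Before that, 3T3Gli1-Luc cells (NIH/3T3 clone, stable Gli1-Luc reporter; 2,000/well) were exposed to compounds for 24 hr at 37C, 5% CO2, compounds being added 4 hr post-plating.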

[11] = qHTS assay to identify small molecule antagonists of the sonic hedgehog signaling (Shh) pathway (AID 1259369; calls by dose curve; note: nearly all actives have a fitted effect of over 45% in size; note: potency is the fitted concentration of half-maximal effect)
How it was run: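 Antagonist mode: compound added to 3T3 Gli1-Luc cells followed by conditioned-medium stimulation, 24 h at 37 C, 5% CO2. Inhibition taken as loss of Gli1-driven luciferase luminescence.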

[12] = qHTS assay to identify small molecule agonists of the androgen receptor (AR) signaling pathway in the presence of an antagonist - cell viability counter screen (AID 1259379); note: nearly all actives have a fitted effect of over 25% in size; note: potency is the fitted concentration of half-maximal effect;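 for activity change, negative = cytotoxicity: MDA-kb2 human breast cancer cells carrying an MMTV luciferase reporter; series mostly up to about 92 µM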
How it was run: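 Cytotoxicity counter-screen run in the same wells as the nilutamide-challenged (3.0 µM final) AR agonist assay in MDA-kb2 cells. Compounds tested at 15 concentrations for 16 h, 37 °C without CO2; CellTiter-Fluor fluorescence read.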

[13] = qHTS assay to identify small molecule agonists of the estrogen receptor beta (ER-beta) signaling pathway - cell viability counter screen (AID 1259380); note: nearly all actives have a fitted effect of over 30% in size
How it was run: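 Cell viability counter screen: CellTiter-Glo luminescence (30 min, room temperature) measured in the same wells as the beta-lactamase readout, after 16 hr compound exposure at 37C of ER-beta-bla HEK293T cells in 2% charcoal-stripped FBS medium.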

[14] = qHTS assay to identify small molecule antagonists of the estrogen receptor beta (ER-beta) signaling pathway - cell viability counter screen (AID 1259382);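 note: HEK293T cells carrying ER-beta-UAS-bla reporter stimulated with estradiol; series mostly up to about 92 µM; nearly all actives have a fitted effect of over 55% in size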
How it was run: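 Cytotoxicity was measured in the same wells by CellTiter-Glo luminescence after 30 min at room temperature. Cells were ER-beta-bla HEK293T in charcoal-stripped serum, given compound together with 1 nM E2 and incubated 16 h at 37C.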

[15] = biological target: Estrogen receptor (Homo sapiens) (UniProt P03372); assay: qHTS assay to identify small molecule agonists of the estrogen receptor alpha (ER-alpha) signaling pathway in the presence of an antagonist (AID 1259383; calls by dose curve; note: nearly all actives have a fitted effect of over 15% in size; note: potency is the fitted concentration of half-maximal effect; for activation: top concentration of the series differs between compounds)
How it was run: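 Agonist-mode confirmation run in the presence of 10.0nM (final) ICI-182,780 antagonist. The reporter was ERE-driven luciferase in VM7Luc4E2 cells, grown in charcoal-stripped serum. Cells were exposed to 15-concentration compound series for 22hr, then ONE-Glo luminescence was read.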

[16] = qHTS assay to identify small molecule agonists or antagonists of the thyroid stimulating hormone receptor (TSHR) signaling pathway - wild type cell line counter screen (AID 1259384; calls by dose curve)
How it was run: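 Counter screen in untransfected Hek293: compounds (15-point titration, triplicate) plus phosphodiesterase inhibitor Ro20-1724 added after 18 h plating; 30 min RT. Intracellular cAMP via competitive d2/cryptate immunoassay, 1 h incubation.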

[17] = biological target: Estrogen receptor beta (Homo sapiens) (UniProt Q92731); assay: qHTS assay to identify small molecule agonists of the estrogen receptor beta (ER-beta) signaling pathway (AID 1259377; active = well fitted activation curve with a large enough effect in the signal ratio in the repeat runs, not every such curve was filed as active; the % refers to the signal ratio)
How it was run: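 Beta-lactamase reporter readout: fluorescence of LiveBLAzer B/G FRET substrate after 2 h at room temperature, following 16 h compound treatment of ER-beta-UAS-bla HEK293T cells at 37C in 2% charcoal-stripped FBS medium.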

[18] = biological target: Estrogen receptor beta (Homo sapiens) (UniProt Q92731); assay: qHTS assay to identify small molecule antagonists of the estrogen receptor beta (ER-beta) signaling pathway (AID 1259378; active = well fitted inhibition curve with a large enough effect in the signal ratio in the repeat runs, not every such curve was filed as active; the % refers to the signal ratio)
How it was run: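 Antagonist mode: compounds added to beta-lactamase reporter HEK293T ER-beta-UAS cells stimulated with E2 (1nM final), 16 hr at 37C. LiveBLAzer B/G FRET substrate, 2 hours room temperature, fluorescence read-out.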

[19] = biological target: Androgen receptor (Homo sapiens) (UniProt P10275); assay: qHTS assay to identify small molecule antagonists of the androgen receptor (AR) signaling pathway using the MDA cell line in the presence of 0.5 nM R1881 (AID 1259243); note: nearly all actives have a fitted effect of over 50% in size; note: potency is the fitted concentration of half-maximal effect
How it was run: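 Luminescent reporter readout (ONE-Glo, 30 min, room temperature) after 16 hr co-treatment of MDA-kb2 cells with test compounds and 0.5 nM R1881 final, at 37C without CO2. The MMTV-driven luciferase responds to both AR and GR.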

[20] = biological target: Androgen receptor (Homo sapiens) (UniProt P10275); assay: qHTS assay to identify small molecule agonists of the androgen receptor (AR) signaling pathway in the presence of an antagonist (AID 1259381; calls by dose curve; note: nearly all actives have a fitted effect of over 15% in size)
How it was run: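 Agonist-mode confirmation run against 3.0 uM final nilutamide: compounds titrated at 15 concentrations onto MDA-kb2 MMTV-luciferase reporter cells. Luminescence measured with ONE-Glo following 16 hr incubation, 37C, 0% CO2.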
% is set by controls: 0 for no effect and ±100 for the full control effect.

Sequence of Androgen receptor (Homo sapiens) (P10275 whole entry, looked up): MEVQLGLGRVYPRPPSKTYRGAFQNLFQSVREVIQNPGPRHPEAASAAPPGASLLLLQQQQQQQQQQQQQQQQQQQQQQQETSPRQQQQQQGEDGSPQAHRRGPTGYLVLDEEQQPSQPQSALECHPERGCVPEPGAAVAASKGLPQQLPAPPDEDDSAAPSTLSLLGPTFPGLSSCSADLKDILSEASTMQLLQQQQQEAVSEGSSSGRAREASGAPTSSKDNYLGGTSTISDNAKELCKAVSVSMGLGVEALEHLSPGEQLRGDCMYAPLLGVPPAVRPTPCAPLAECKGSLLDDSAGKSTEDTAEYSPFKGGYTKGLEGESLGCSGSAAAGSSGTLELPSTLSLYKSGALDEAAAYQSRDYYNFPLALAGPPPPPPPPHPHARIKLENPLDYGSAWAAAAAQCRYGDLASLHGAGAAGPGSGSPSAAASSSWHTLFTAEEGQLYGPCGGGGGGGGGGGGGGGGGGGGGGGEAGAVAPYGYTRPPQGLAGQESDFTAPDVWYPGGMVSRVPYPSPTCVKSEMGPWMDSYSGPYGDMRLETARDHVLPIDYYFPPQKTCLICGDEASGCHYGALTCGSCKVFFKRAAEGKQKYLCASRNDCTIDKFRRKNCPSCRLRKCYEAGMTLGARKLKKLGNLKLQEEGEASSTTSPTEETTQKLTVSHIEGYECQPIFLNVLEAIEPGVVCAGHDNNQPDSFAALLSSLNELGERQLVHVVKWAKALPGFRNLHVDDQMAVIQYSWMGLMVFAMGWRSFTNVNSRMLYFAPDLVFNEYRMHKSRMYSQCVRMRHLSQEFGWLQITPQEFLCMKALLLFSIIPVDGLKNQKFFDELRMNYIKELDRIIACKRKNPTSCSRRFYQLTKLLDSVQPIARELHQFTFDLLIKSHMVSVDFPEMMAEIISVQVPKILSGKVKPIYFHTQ
Sequence of Estrogen receptor (Homo sapiens) (P03372 whole entry, looked up): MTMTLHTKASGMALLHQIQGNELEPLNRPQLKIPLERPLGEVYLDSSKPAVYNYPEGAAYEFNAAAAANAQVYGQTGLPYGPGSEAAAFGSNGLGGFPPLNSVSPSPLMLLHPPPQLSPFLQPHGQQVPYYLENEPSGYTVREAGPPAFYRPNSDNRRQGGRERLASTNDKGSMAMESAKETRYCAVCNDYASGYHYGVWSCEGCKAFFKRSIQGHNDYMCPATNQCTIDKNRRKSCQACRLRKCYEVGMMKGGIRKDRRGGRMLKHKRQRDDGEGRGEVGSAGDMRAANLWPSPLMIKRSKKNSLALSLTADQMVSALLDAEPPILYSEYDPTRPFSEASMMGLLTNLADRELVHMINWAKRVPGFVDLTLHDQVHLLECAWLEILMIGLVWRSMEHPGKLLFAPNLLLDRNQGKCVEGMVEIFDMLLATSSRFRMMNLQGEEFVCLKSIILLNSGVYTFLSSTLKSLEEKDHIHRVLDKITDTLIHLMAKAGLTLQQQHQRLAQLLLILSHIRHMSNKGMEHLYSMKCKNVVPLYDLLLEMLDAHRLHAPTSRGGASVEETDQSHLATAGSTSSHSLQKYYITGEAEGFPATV
Sequence of Estrogen receptor beta (Homo sapiens) (Q92731 whole entry, looked up): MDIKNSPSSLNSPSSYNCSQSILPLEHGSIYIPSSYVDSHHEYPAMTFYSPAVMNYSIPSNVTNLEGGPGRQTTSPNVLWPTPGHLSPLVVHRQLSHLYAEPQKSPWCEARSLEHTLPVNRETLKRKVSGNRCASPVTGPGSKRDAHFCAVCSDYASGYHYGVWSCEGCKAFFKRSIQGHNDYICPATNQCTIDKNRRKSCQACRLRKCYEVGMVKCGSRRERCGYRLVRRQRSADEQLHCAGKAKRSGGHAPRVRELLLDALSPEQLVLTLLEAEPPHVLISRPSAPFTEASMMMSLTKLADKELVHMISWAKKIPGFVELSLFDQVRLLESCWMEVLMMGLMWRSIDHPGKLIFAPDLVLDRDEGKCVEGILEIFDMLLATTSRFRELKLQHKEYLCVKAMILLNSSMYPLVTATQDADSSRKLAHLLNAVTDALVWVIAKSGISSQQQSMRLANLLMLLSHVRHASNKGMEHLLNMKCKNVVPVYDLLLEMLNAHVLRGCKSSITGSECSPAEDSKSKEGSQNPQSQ

CCN[C@H](C)Cc1cccc(C(F)(F)F)c1
inactive: Potency [1] | outcome [2] | Potency [3] | Potency [4] | Potency [5] | Potency [6] | outcome [7] | Potency [8] | Potency [9] | outcome [10] | Potency [11] | Potency [12] | Potency [13] | Potency [14] | Potency [15] | outcome [16]

CC1NCCOC1c1ccccc1 (stereo not given)
inactive: Potency [1] | outcome [2] | Potency [3] | Potency [4] | Potency [5] | Potency [6] | outcome [7] | Potency [8] | Potency [9] | outcome [10] | Potency [11] | Potency [17] | outcome [18] | Potency [12] | Potency [13] | Potency [14] | Potency [15] | outcome [16]

OP(O)c1ccccc1
inactive: Potency [1] | outcome [2] | Potency [3] | Potency [19] | Potency [4] | Potency [6] | outcome [7] | Potency [8] | Potency [9] | outcome [10] | Potency [11] | Potency [17] | outcome [18] | Potency [12] | Potency [13] | Potency [20] | Potency [14] | Potency [15] | outcome [16]

C[C@]12C=CC(=O)C=C1CC[C@@H]1[C@@H]2CC[C@@]2(C)[C@H]1CC[C@]2(C)O
active: Potency [15] 2.98 µM
inactive: Potency [1] | outcome [2] | Potency [3] | Potency [4] | Potency [5] | Potency [6] | outcome [7] | Potency [8] | Potency [9] | outcome [10] | Potency [12] | Potency [14] | outcome [16]

Clc1ccc(C(Cl)(Cl)Cl)cn1
inactive: Potency [1] | outcome [2] | Potency [3] | Potency [19] | Potency [6] | outcome [7] | Potency [9] | outcome [10] | Potency [11] | Potency [12] | Potency [13] | Potency [20] | Potency [14] | Potency [15] | outcome [16]

COC[C@@H](NC(C)=O)C(=O)NCc1ccccc1
inactive: Potency [1] | outcome [2] | Potency [3] | Potency [19] | Potency [6] | outcome [7] | Potency [8] | Potency [9] | outcome [10] | Potency [11] | Potency [17] | outcome [18] | Potency [12] | Potency [13] | Potency [20] | Potency [14]

C[C@H]1CCCC(=O)CCC/C=C/c2cc(O)cc(O)c2C(=O)O1
14.8 µM (active) and inactive: Potency [11]
46.8 µM (active) and inactive: Potency [12]
active: Potency [19] 20.9 µM | Potency [8] 20.9 µM | Potency [9] 23.4 µM | Potency [15] 41.7 nM and 56.3 nM
inactive: Potency [1] | outcome [2] | Potency [3] | Potency [6] | outcome [7] | outcome [10] | Potency [13] | Potency [20] | Potency [14]

Clc1cc2c(cc1Cl)Oc1cc(Cl)c(Cl)cc1O2
inactive: cytotoxicity increase [1] -6.05% [at 0.29 µM] | activity change, negative = cytotoxicity [2] -0.812% [at 0.349 µM] | viability change, negative = cytotoxic [3] -3.69% [at 0.349 µM] | activity, negative = inhibition [19] 16.7% [at 0.349 µM] | activity change, negative = inhibition [6] 0.908% [at 0.349 µM] | activity change, negative = cytotoxicity [7] 6.76% [at 0.349 µM] | viability change, negative = cytotoxic [8] -1.46% [at 0.349 µM] | viability change, negative = cytotoxic [9] 1.51% [at 0.349 µM] | activity change [10] 0.117% [at 0.349 µM] | activation [17] -4.72% [at 0.348 µM] | activity, negative = inhibition [18] 4.24% [at 0.349 µM] | activity change, negative = cytotoxicity [12] 1.17% [at 0.35 µM] | activity change, negative = cytotoxicity [13] 2.45% [at 0.349 µM] | activation [20] 3.07% [at 0.349 µM] | activity change, negative = cytotoxicity [14] -1.8% [at 0.349 µM] | activation [15] -1.56% [at 0.349 µM] | cAMP activity change [16] 1.16% [at 0.349 µM]
